Test results: PubChem BioAssay AID2057 (The Scripps Research Institute Molecular Screening Center, 2009)
Screen size: about 320,000 compounds; about 2,100 (0.66%) were called active.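 Rule for the calls: active = inhibition above the mean inhibition of all tested compounds plus 3 SD, set per campaign (cut at about 40% in these data); inactive = the rest.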 Shown is part of a subset that was picked to be rich in actives.

target: Induced myeloid leukemia cell differentiation protein Mcl-1 (Homo sapiens) (UniProt Q07820); assay: inhibitors of MCL1 binding to BIM-BH3, primary screen, biochemical, fluorescence polarization (AID 2057); conditions: GST-MCL1 / FITC-Bim-BH3 fluorescence polarization; at 10.9 µM; stronger effect = higher value;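 note: 0% = DMSO wells and 100% = unlabeled Bim-BH3 peptide control; higher means more loss of mP so more displacement of Bim peptide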
Sequence (Q07820 whole entry, looked up): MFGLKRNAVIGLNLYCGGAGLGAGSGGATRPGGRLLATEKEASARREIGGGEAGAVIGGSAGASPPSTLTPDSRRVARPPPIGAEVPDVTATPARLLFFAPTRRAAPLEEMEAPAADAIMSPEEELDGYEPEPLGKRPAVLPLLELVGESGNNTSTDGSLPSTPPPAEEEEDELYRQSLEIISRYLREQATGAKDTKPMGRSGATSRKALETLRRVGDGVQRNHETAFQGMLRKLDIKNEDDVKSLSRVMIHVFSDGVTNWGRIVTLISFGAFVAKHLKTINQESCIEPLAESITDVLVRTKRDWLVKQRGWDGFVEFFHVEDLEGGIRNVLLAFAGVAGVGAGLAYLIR

| SMILES | inhibition |
| --- | --- |
| CCC1(C)Cc2c(sc3nc(SC)[nH]c(=O)c23)CO1 (stereo not given) | 6.42% (inactive) |
| COC(=O)c1ccccc1NC(=O)CSc1nc2c(c(=O)[nH]1)CCC2 | 0.89% (inactive) |
| COCc1c(N)c(C)nc(Cl)c1C#N | 8.83% (inactive) |
| COCCN(CCOC)c1nc(N)c2c(N)nc3c(c2c1C#N)CC(=O)N3Cc1ccc(Cl)cc1 | 56.7% (active) |
| O=C(C1CCC1)N1CCN(S(=O)(=O)c2ccc([N+](=O)[O-])cc2)CC1 | -7.38% (inactive) |
| CC(=O)c1ccc(-c2ccc(Cn3c(C)nc4cc(N)c(C)nc43)cc2)cc1 | 8.3% (inactive) |
| O=C1c2ccccc2C(=O)N1CCC(O)C[N+](=O)[O-] (stereo not given) | 0.99% (inactive) |
| CCN(CC)CCNC(=O)c1sc2ncn(CC(=O)Nc3ccc(C)c(Cl)c3)c(=O)c2c1C | -4.53% (inactive) |
| O=C(Cn1c(NCCO)nc2ccccc21)c1ccc(Cl)cc1Cl | -2.09% (inactive) |
| COc1ccc(CC(=O)Nc2c3c(nn2-c2cccc(Cl)c2)CS(=O)C3)cc1 (stereo not given) | -2.25% (inactive) |
| O=C(CCCn1c(SCC(=O)c2ccc(F)cc2)nc2ccccc2c1=O)NCc1ccco1 | 2.72% (inactive) |
| CCC(C)[C@H]1COCCS(=O)(=O)N1Cc1ccc(C)cc1 (stereo not given in full) | -11.6% (inactive) |
| C=CCN1C=C2C(=O)C(C)(OC(=O)CCc3ccccc3)C(=O)C=C2C=C1c1ccc(C#N)cc1 (stereo not given) | 23.9% (inactive) |
| CCNC(=S)N(CCN(CC)CC)Cc1cc2cc3c(cc2[nH]c1=O)OCCO3 | 13.5% (inactive) |
| CN(c1ccc(OCC(=O)O)cc1)S(=O)(=O)c1ccc2ccccc2c1 | 15.4% (inactive) |
| C=CCNc1nnc(C)c2ccccc12 | -0.12% (inactive) |
| COc1ccc2nc(SCc3ccccc3)nc(C)c2c1 | 1.99% (inactive) |
| Cn1cnc2c1c(=O)n(Cc1ccccc1C#N)c(=O)n2C | 2.03% (inactive) |
| Fc1ccc(CNc2nc3ccccc3n3nnnc23)cc1 | 60.1% (active) |
| Cn1c2ccccc2c(=O)c2c(=O)n(Cc3ccco3)c(COc3ccccc3)nc21 | 60.6% (active) |

| SMILES | inhibition |
| --- | --- |
| COc1ccc2oc(=O)c(C(=O)NCc3ccccn3)cc2c1 | 0.27% (inactive) |
| CC1(OC(=O)C2CCCC2)C(=O)C=C2C=C(c3ccc(C#N)cc3)OC=C2C1=O (stereo not given) | 26.9% (inactive) |
| O=C1c2ccccc2C(=O)c2c1cccc2N1CCN(C/C=C/c2ccccc2)CC1 | 13.8% (inactive) |
| Cc1oc2c(c1C(=O)N1CCOCC1)C(=O)c1ccccc1C2=O | -4.11% (inactive) |
| COc1ccccc1C(=O)N/C(=C/c1ccco1)C(=O)Nc1ccc(C(=O)O)cc1 | 12.1% (inactive) |
| O=C(N/N=C\c1cc(Br)c(Br)o1)C1COc2ccccc2O1 (stereo not given) | 10.5% (inactive) |
| CN1C(=O)/C(=C/c2ccco2)SC1=Nc1cccc(C(=O)O)c1 | 44.5% (active) |
| CCc1ccc(-c2cc(C)no2)cc1S(=O)(=O)NCCc1ccc(S(N)(=O)=O)cc1 | 7.69% (inactive) |
| COc1ccc(N2CC(C(=O)N[C@@H](C)C(=O)N3CCCCC3)CC2=O)cc1 (stereo not given in full) | 3.6% (inactive) |
| CSc1ccccc1C(=O)OCC(=O)N1CCN(C(C)=O)CC1 | 1.83% (inactive) |
| CCCCNc1nc2ccccc2nc1NS(=O)(=O)c1cccs1 | 2.76% (inactive) |
| O=C(C[n+]1cc(Br)cc2ccccc21)c1ccc(F)cc1 | 63.3% (active) |
| CCCCCCn1c(CN2CCCC(C)C2)nc2c1c(=O)n(C)c(=O)n2C (stereo not given) | 4.79% (inactive) |
| Cc1cc(C)cc(NC(=O)NCc2ccccn2)c1 | 1.97% (inactive) |
| O=c1[nH]c(N2CCOCC2)nc2ccccc12 | 2.38% (inactive) |
| O=C(CCc1c[nH]c2ccccc12)NCCOc1ccccc1 | 0.99% (inactive) |
| O=C(COC(=O)C1CCN(S(=O)(=O)c2ccc3c(c2)OCCO3)CC1)Nc1ccccc1OC(F)F | 0.49% (inactive) |
| CCOc1cc(NC(=S)NCCCOC)c(OCC)cc1NC(=O)c1ccco1 | 9.31% (inactive) |
| Cc1ccc(C(=O)NC2CCCC(C)C2C)cc1S(=O)(=O)N1CCCCC1 (stereo not given) | -1.76% (inactive) |
| Cc1ccc(OS(=O)(=O)c2ccc(-c3csc(C)n3)s2)c(C)c1 | 2.53% (inactive) |

| SMILES | inhibition |
| --- | --- |
| COC(=O)C[n+]1cccc2ccccc21 | 195% (active) |
| CN(C)c1ccc(Nc2c3c4c(cccc4n(C)c2=O)C(=O)c2ccccc2-3)cc1 | 55.2% (active) |
| CC[C@]1(O)CC2CN(CCc3c([nH]c4ccccc34)[C@@](C(=O)OC)(c3cc4c(cc3OC)N(C=O)[C@H]3[C@@](O)(C(=O)OC)[C@H](OC(C)=O)[C@]5(CC)C=CCN6CC[C@]43[C@@H]65)C2)C1 (stereo not given in full) | 20.2% (inactive) |
| COc1ccc(-c2cc(C(=O)N(C)Cc3ccccc3)c3ccccc3n2)cc1 | -5.9% (inactive) |
| O=[N+]([O-])c1cc(Cl)cc(/C=N/NC(=S)Nc2cc(S(=O)(=O)N3CCOCC3)ccc2Cl)c1O | 52.5% (active) |
| CCN(CC(=O)NCc1cccs1)c1nnnn1-c1ccccc1 | 3.16% (inactive) |
| Cc1sc(NC(=S)NC(=O)c2cccs2)nc1-c1ccc(CC(C)C)cc1 | -5.44% (inactive) |
| COc1ccc(OC)c(C(C)NC(=S)Nc2ccc(S(=O)(=O)Nc3ncccn3)cc2)c1 (stereo not given) | 5.87% (inactive) |
| Cc1cc(N2CCN(S(=O)(=O)c3ccc(C)c(C)c3)CC2)c2ccccc2n1 | -2.07% (inactive) |
| Cc1ccc(C2Nc3cccc4cccc(c34)N2)cc1 | 53.9% (active) |
| CCC(=O)c1cc(F)ccc1OCC(=O)Nc1ccc2c(c1)OCCO2 | -2.34% (inactive) |
| C#CCOCCOCCOCCNc1nc(N2CCN(C(=O)CCCCCCCCCCNC(=O)[C@H](CCCCN)n3cc(C)nn3)CC2)nc(N2CCN(C(=O)CCCCCCCCCCNC(=O)[C@H](CO)n3cc(CCCSC)nn3)CC2)n1 | 14.4% (inactive) |
| Cc1ccc(/C=N/NC(=O)COc2ccccc2-c2ccccc2)cc1 | 66.9% (active) |
| C=CCc1ccccc1OCC(=O)N/N=C/c1ccccc1OCC | -1.1% (inactive) |
| O=C(NCc1cccnc1)C12CC3CC(CC(C3)C1)C2 | 3.8% (inactive) |
| Cc1coc2c(O)cc3c(c12)OC1(N2CCCCC2)C(=O)NCCCC31 (stereo not given) | 48.6% (active) |
| CCOC(=O)C(CC)/C(C)=N\NC(=O)c1cccc(C)c1 (stereo not given) | -4.82% (inactive) |
| O=C(NCCC1CCCCN1S(=O)(=O)c1ccc(Cl)cc1)C(=O)NCc1ccco1 (stereo not given) | 9.57% (inactive) |
| Cc1csc(NC(=O)CSc2nc(=O)n(CCCN(C)C)c3c2CCC3)n1 | -0.83% (inactive) |
| COC1=C(N2CCOCC2)C(=O)c2ccccc2C1=O | 6.69% (inactive) |
